Compound activity as filed in PubChem.
A selection: hits, their analogues and other compounds. The true share with any hit is near 8%.
KB-3-1 cytotox: kills parental KB-3-1 adenocarcinoma cells | KB-3-1 viability, CellTiter-Glo ATP luminescence, 72 h | Potency, µM (top dose mostly 46.1 µM), usual class: cytotoxic | 1.4% of 400,000 active; also: % is scaled to controls: 0 for no effect and ±100 for the full control effect; nearly all actives have a fitted effect of over 60% in size
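Cells are dispensed, compounds pinned in, plates held at 37 °C for 72 h, then CellTiter-Glo is added and luminescence read after 10 minutes. Cell line: parental KB-3-1 in phenol-red-free DMEM, 10% FBS.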
KB-V1 MDR tox: KB-V1 MDR subline cytotoxicity. 3.4% of 400,000 active. AID 1347076. KB-V1 MDR cells viability, CellTiter-Glo, 72 h. Potency, µM (highest dose often 46.1 µM), hits mostly cytotoxic; also: % is scaled to controls: 0 for no effect and ±100 for the full control effect; nearly all actives have a fitted effect of over 60% in size
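Following 72 h at 37 degrees C with compound, KB-V1 cell viability was read by CellTiter-Glo luminescence, medium being phenol-red-free DMEM plus 10% FBS; concentration-response parameters came from normalized, curve-fitted qHTS data.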
HT1080 IDH1KD tx: HT-1080 IDH1 knockdown cell toxicity (counter line); Potency, µM (highest dose often 46.1 µM), inactives show at the highest dose activity, negative = toxicity, actives largely listed as cytotoxic; HT-1080 IDH1 knockdown viability, ATP luminescence, 48 h; 2% of 360,000 active;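 also: 0% = DMSO wells and -100% = cell-free medium wells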
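Assay cells: HT-1080 with IDH1 knockdown, 750 per well, RPMI/5% FBS. Exposure: 48 h at 37 °C following 2 h pre-incubation. Read: CellTiter-Glo luminescence; fitted concentration-response, curve class assigned.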
HT1080-NT tox: kills 2HG-producing HT-1080-NT fibrosarcoma cells; HT-1080-NT fibrosarcoma viability, CellTiter-Glo ATP luminescence, 48 h; Potency, µM (top dose mostly 46.1 µM), for the others: top-dose activity, negative = less viability, usual class: cytotoxic; 1.6% of 360,000 active; AID 686970;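 also: NT is the 2HG producing partner of a matched IDH1 knockdown line; 0% = DMSO-treated cells and -100% = media-only wells without cells; nearly all actives have a fitted effect of over 55% in size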
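Read-out is CellTiter-Glo luminescence after 10 minutes at room temperature, following 48 hours' compound treatment of HT-1080-NT cells (750 cells/well, RPMI, 5% FBS, 37 degrees C).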
SW480 rereplic: DNA re-replication induction in SW480 cells; SW480 DNA re-replication, Hoechst DNA content imaging, 48 h; Potency, µM (doses to about 46.1 µM), for the others: top-dose re-replication activation, most hits filed as activators; 1.8% of 340,000 active; AID 624297; also: % of control where 0% means no effect; nearly all actives have a fitted effect of over 55% in size
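Hoechst fluorescence of nuclei (405 nm excitation, 500-530 nm emission) measured by plate-scanning imager after 48 hr compound exposure at 37 C; re-replication scored as increased number of nuclei with elevated intensity.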
MCF10A rerep: inducers of DNA re-replication in MCF 10A breast cells; MCF 10A DNA re-replication, Hoechst nuclear intensity, 48 h; Potency, µM (highest dose often 46.1 µM), inactives show at the top dose activity, positive = re-replication, hits mostly activators; 2.9% of 350,000 active; AID 624296; also: % of control where 0% means no effect; nearly all actives have a fitted effect of over 50% in size
* marks the source's active call; other numbers are inactive results; i = inactive; ? = inconclusive; . = no result given; [ ] = remark or other dose. Calls follow the shape of the dose curve; as a rule, active = well fitted curve in the direction sought with a large enough effect; inconclusive = small, poorly fitted or top-dose-only effect, or another doubt; inactive = no such curve, though single readings can be large; an effect the other way counts as inactive or inconclusive. Potency is read from the fitted curve at half-maximal effect.

SMILES | KB-3-1 cytotox | KB-V1 MDR tox | HT1080 IDH1KD tx | HT1080-NT tox | SW480 rereplic | MCF10A rerep
O=C(NN1C(=O)C2C(C1=O)C1C=CC2C12CC2)c1ccccc1 (stereo not drawn) | i | i | -4% | -5% | -4% | -6%
CCN(CC)S(=O)(=O)c1cc(NC(=O)C(=O)c2c(-c3ccccc3)cc3ccccn23)ccc1C | i | i | -19% | -3% | 1% | 9%
FC(F)(F)c1cccc(Cn2nnnc2-c2cc(Cl)cc(Cl)c2)c1 | i | i | -10% | -19% | -2% | 2%
O=[N+]([O-])C1C(c2ccccc2)C12c1ccccc1-c1ccccc12 (stereo not drawn) | ? | 5.2µM* | 6.5µM* | 5.8µM* | . | .
Nc1nc(-c2ccccc2)c(-c2ccccc2)o1 | i | i | 12% | 2% | -75% | -9%
CN1CCN(C(=O)CCN2C(=O)/C(=C/c3ccccc3Cl)SC2=S)CC1 | ? | ? | ? | ? | ? | 5.8µM*
CCN(CC)c1ccc2c(C)cc(=O)oc2c1 | i | ? | . | . | ? | 26µM*
O=C(NNc1ccc(F)cc1F)C1CCC1 | i | i | 4.6µM* | ? | ? | -8%
COC(=O)c1ccccc1NC(=O)N1CCc2ccc(NC(=O)c3ccccn3)cc2C1 | ? | ? | 2% | -8% | 18µM* | -14%
Nc1cc(=O)[nH]c(SCC(=O)N2CCN(S(=O)(=O)c3ccc4ccccc4c3)CC2)n1 | i | i | -1% | -8% | 2% | 3%
Cc1cccc2cc(CN(Cc3ccccc3)C(=O)c3cccc(F)c3)c(Cl)nc12 | i | 18µM* | -2% | -26% | 3.7µM* | ?
Cc1ccc(C(C)C)c(OCCCN(C)Cc2ccccc2)c1 | i | 12µM* | ? | -22% | ? | 23µM*
CC(=O)Nc1ccccc1OCCCN1CCC(C(O)(c2ccccc2)c2ccccc2)CC1 | i | ? | ? | ? | . | .
COc1ccc(/C=C2\SC(=N)N(c3nccs3)C2=O)cc1OC | ? | i | ? | ? | 12µM* | 10µM*
CCN(CC)CCOC(=O)c1ccc(NC(=O)CCNC(=O)Cn2ccc3ccccc3c2=O)cc1 | i | i | 12% | 5% | -7% | -2%
COc1cc(-c2nc(S(=O)(=O)c3ccccc3)c(N3CCOCC3)o2)cc(OC)c1OC | i | i | -1% | 3% | 1% | 18%
CCCN(Cc1cc2cc(C)ccc2[nH]c1=O)C(=O)c1cccc([N+](=O)[O-])c1 | i | ? | 2% | 0% | 2.3µM* | 22%
CCOc1cc(/C=C2\C(=O)N(CCc3ccc(OC)c(OC)c3)C(C)=C2C(=O)OC)ccc1O | i | i | 4% | 0% | ? | 26%
COc1ccc(NC(=O)C2CCCN(S(=O)(=O)c3c(C)[nH]c(=O)[nH]c3=O)C2)cc1OC (stereo not drawn) | i | ? | 0% | 19% | -2% | -7%
CN(C)c1ccc(P(=O)(OC2CCCCC2)C(O)c2ccncc2)cc1 (stereo not drawn) | i | i | -2% | -1% | -3% | ?
Cc1cccn2c(=O)c3cc(S(=O)(=O)c4ccccc4)c(=N)n(Cc4ccc(F)cc4)c3nc12 | i | i | 15% | 0% | ? | ?
Cc1nn(-c2ccccc2)c(C)c1/C=N/NC(=O)c1cc(-c2ccccc2)n[nH]1 | 0.41µM* | ? | ? | 0.73µM* | ? | ?
CCN(CC)P(=O)(Nc1ccc(C)cc1Br)c1ccc(N(C)C)cc1NC(=O)c1ccco1 (stereo not drawn) | ? | 18µM* | -9% | -10% | ? | ?
CC(C)C[C@H]1CN([C@@H](Cc2ccccc2)CN2CCC[C@@H]2CN2C(=O)C(=O)NC[C@@H]2Cc2ccccc2)C(=O)C(=O)N1CC1CCCCC1 | ? | i | 16µM* | ? | . | .
COc1cc2nc(N3CCN(C)CC3)nc(NC3CCN(C)CC3)c2cc1OC | . | . | -12% | -10% | . | .
SMILES | KB-3-1 cytotox | KB-V1 MDR tox | HT1080 IDH1KD tx | HT1080-NT tox | SW480 rereplic | MCF10A rerep
COc1cccc(NC(=S)NNC(=O)c2c([N+](=O)[O-])c(C)nn2C)c1 | i | i | 7.9µM* | ? | 7% | 15%
COc1ccc(OC)c(Nc2c3ccccc3nc3ccccc23)c1 | 12µM* | 21µM* | 4.6µM* | 5.8µM* | 21µM* | 21µM*
COc1ccc([C@@H]2C[C@H]3CN(c4ccccc4)C(=O)[C@]34CCCN24)c(OC)c1OC | i | i | 10% | 8% | -14% | -3%
O=C(NCCC1CCCCN1S(=O)(=O)c1cccs1)C(=O)Nc1cccc(F)c1 (stereo not drawn) | i | 16µM* | -11% | 2% | -3% | ?
Cc1cc(C)nc(SCC(=O)Nc2ccnc3ccccc23)n1 | 3.7µM* | 4.6µM* | -13% | 1% | 3% | -6%
COc1ccc(Nc2nc(-c3ccccc3)nc3ccccc23)cc1 | ? | ? | ? | ? | 0% | 16%
CCOC(=O)CC(c1ccc(N)cc1)n1c(C)ccc1C (stereo not drawn) | i | i | -6% | -2% | 15%[1.84 µM] | 7%
Cc1ccc(NC(=O)C2CCN(S(=O)(=O)c3ccc4c(c3)OCCCO4)CC2)nc1 | 16µM* | ? | -14% | ? | -6% | 10%
CC(=O)N1CCN(c2ccc(NC(=S)NC(=O)c3ccccc3)cc2)CC1 | i | 3.7µM* | 4% | -4% | -74% | ?
O=C(NCc1ccco1)c1cc(-c2ccc3c(c2)OCO3)on1 | i | i | ? | 2.2µM* | 2% | 6%
COc1ccc(N2CCN(C(=O)CCNS(=O)(=O)c3ccc(C)cc3)CC2)cc1 | i | i | -4% | 0% | -13% | 0%
CCOC(=O)Cc1csc(/N=C/c2c(O)n(-c3ccc(C)c(C)c3)c(=O)c3ccccc23)n1 | ? | 10µM* | 22% | 6% | 0% | ?
CC(C)CN(C(=O)CSc1nnc(-c2cccs2)n1N)c1c(N)n(Cc2ccccc2)c(=O)[nH]c1=O | i | i | 0% | 5% | 3% | -1%
Cc1ccc(C(=O)N2CCc3ccccc32)o1 | ? | ? | -23% | -14% | 3% | 0%
CC(=O)n1cc([C@@H]2C=C(C(=O)NCc3ccccc3)O[C@H](OCc3ccc(CO)cc3)C2)c2ccccc21 | i | i | -22% | -24% | -4% | 13µM*
CC12CCC(O)CC1=CCC1C2CCC2(C)c3[nH]ncc3CC12 (stereo not drawn) | i | i | ? | -25% | ? | 15µM*
CCC(=O)N(Cc1cc2cccc(C)c2[nH]c1=O)c1ccccc1OC | i | i | 0% | 0% | 17% | 3%
Cc1nc2ccccc2n1/N=C/c1ccc([N+](=O)[O-])o1 | i | i | 10µM* | 13µM* | 6% | 2%
